The values below come from ChEMBL document CHEMBL1961873, “Compounds: GSK PKIS; Assays: Nanosyn kinase panel” (2012).

In test [1] the target is Protein kinase C gamma type (Homo sapiens) (UniProt P05129). To be noted: at 1 µM.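 Further: each value is an averaged percent inhibition of the enzyme.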
For test [2], the target named is T1, Protein kinase C iota type (Homo sapiens) (UniProt P41743).
T1 sequence (whole entry): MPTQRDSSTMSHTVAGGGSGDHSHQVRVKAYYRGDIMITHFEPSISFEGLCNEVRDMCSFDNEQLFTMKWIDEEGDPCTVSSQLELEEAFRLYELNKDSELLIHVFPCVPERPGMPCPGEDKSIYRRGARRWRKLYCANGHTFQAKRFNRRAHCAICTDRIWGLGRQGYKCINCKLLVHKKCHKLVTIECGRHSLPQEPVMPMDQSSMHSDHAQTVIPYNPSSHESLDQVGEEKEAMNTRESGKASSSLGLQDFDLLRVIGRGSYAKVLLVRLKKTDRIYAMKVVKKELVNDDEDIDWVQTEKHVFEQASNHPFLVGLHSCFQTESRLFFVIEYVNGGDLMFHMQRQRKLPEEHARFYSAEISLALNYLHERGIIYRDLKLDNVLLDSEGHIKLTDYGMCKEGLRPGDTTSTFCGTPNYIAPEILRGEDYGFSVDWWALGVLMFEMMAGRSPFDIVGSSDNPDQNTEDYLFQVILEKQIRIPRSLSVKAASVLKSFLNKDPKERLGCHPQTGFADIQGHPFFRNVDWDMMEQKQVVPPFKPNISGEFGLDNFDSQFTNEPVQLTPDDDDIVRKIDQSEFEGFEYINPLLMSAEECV
The following applies: at 0.1 µM.

The target of test [3] is T1, Protein kinase C iota type (Homo sapiens). The following applies: at 1 µM.
In test [4] the target is Protein kinase C theta type (Homo sapiens) (UniProt Q04759). To be noted: at 0.1 µM.
The target is the same in test [5]. To be noted: at 1 µM.
Test [6] addresses Protein kinase C beta type (Homo sapiens) (UniProt P05771). The following applies: at 0.1 µM.
Test [7] has the same target. To be noted: at 1 µM.
The target in test [8] is T2, Serine/threonine-protein kinase D1 (Homo sapiens) (UniProt Q15139).
T2 sequence (whole entry): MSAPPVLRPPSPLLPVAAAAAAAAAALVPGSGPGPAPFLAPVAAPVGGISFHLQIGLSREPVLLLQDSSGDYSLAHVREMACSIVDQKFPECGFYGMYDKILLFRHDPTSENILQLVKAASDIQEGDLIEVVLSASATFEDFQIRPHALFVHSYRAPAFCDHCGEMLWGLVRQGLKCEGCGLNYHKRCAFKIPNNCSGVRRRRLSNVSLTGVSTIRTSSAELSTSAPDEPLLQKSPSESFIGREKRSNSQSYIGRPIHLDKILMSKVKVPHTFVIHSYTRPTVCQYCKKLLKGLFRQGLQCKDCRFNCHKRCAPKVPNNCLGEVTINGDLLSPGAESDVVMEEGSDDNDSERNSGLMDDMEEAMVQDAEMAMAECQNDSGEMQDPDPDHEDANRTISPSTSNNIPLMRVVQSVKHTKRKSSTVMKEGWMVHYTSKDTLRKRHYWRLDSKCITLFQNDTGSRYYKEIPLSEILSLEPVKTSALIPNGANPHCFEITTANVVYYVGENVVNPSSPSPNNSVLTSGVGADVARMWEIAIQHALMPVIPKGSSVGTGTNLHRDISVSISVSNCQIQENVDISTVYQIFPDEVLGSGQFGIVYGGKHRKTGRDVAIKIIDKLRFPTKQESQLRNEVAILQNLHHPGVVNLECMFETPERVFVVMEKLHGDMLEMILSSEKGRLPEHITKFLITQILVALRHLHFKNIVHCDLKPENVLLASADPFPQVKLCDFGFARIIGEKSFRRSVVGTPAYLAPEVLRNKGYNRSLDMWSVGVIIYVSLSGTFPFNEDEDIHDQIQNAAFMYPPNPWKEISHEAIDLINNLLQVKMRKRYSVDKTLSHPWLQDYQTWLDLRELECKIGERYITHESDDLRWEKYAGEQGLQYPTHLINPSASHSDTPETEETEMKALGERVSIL
To be noted: at 0.1 µM.

The target of test [9] is T2, Serine/threonine-protein kinase D1 (Homo sapiens). The following applies: at 1 µM.
In test [10] the target is T3, Serine/threonine-protein kinase D2 (Homo sapiens) (UniProt Q9BZL6).
T3 sequence (whole entry): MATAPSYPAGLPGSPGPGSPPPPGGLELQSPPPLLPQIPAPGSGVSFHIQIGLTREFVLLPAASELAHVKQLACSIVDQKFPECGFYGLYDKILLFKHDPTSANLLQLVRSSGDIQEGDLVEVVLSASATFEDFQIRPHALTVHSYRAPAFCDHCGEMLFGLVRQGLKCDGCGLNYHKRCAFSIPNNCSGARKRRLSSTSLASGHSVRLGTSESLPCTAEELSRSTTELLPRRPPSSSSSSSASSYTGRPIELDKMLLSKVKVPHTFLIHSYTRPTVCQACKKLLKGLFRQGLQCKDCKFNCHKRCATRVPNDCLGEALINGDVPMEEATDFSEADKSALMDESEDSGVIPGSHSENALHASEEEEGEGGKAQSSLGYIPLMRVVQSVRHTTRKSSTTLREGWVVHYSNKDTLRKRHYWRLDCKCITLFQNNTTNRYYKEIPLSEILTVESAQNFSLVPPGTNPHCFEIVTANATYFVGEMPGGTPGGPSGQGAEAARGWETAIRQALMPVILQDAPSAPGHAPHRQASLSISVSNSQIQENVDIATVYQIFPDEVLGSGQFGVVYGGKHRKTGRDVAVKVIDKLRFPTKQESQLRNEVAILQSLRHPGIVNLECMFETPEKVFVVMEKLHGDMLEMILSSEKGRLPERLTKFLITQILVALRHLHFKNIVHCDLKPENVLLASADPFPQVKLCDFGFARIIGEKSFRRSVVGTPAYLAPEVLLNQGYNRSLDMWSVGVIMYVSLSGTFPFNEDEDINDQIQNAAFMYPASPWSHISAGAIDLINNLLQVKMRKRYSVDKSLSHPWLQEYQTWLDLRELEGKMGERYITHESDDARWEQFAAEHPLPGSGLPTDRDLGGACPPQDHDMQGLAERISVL
To be noted: at 0.1 µM.

For test [11], the target named is T3, Serine/threonine-protein kinase D2 (Homo sapiens). The following applies: at 1 µM.
The target in test [12] is T4, Serine/threonine-protein kinase D3 (Homo sapiens) (UniProt O94806).
T4 sequence (whole entry): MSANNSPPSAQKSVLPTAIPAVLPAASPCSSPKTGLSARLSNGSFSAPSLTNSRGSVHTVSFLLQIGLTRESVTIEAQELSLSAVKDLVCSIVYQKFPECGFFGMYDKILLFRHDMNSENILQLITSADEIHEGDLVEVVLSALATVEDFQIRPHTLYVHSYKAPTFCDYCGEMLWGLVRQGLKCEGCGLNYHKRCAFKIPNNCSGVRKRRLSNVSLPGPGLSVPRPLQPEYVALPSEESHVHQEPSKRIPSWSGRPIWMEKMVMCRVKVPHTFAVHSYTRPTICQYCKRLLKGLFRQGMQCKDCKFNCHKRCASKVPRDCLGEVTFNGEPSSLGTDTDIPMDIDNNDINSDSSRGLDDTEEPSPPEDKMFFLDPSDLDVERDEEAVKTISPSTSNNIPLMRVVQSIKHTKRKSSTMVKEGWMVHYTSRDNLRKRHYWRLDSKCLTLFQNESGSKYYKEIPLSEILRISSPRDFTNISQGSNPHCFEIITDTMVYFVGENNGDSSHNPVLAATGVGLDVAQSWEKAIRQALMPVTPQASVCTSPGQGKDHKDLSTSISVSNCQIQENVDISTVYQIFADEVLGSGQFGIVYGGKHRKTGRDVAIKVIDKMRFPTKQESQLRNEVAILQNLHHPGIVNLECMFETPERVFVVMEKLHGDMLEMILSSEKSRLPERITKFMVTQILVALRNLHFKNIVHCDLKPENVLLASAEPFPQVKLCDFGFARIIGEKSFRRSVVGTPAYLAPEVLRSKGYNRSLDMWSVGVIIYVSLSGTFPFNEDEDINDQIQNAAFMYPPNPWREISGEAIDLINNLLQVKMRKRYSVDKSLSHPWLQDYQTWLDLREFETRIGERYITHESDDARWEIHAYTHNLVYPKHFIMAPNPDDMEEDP
To be noted: at 0.1 µM.

In test [13] the target is T4, Serine/threonine-protein kinase D3 (Homo sapiens). To be noted: at 1 µM.
Test [14] addresses T5, cGMP-dependent protein kinase 1 (Homo sapiens) (UniProt Q13976).
T5 sequence (whole entry): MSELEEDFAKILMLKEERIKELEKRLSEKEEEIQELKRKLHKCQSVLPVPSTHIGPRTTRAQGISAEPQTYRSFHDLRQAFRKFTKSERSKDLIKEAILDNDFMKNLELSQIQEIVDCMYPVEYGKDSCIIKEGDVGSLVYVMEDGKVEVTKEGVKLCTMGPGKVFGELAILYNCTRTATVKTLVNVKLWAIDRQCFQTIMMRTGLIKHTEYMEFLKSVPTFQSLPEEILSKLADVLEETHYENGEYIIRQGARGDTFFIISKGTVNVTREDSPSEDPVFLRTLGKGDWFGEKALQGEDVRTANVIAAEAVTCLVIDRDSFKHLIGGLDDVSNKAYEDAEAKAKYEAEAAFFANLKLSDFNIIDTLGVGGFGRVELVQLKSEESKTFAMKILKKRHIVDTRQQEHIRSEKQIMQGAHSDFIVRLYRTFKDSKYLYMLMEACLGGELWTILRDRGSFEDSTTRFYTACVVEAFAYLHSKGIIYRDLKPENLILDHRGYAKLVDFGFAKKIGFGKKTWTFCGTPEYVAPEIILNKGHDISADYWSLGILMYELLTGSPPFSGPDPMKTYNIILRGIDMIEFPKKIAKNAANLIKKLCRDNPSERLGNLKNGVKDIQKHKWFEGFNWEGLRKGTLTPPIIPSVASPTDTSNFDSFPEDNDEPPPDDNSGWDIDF
To be noted: at 0.1 µM.

The target of test [15] is T5, cGMP-dependent protein kinase 1 (Homo sapiens). To be noted: at 1 µM.
Test [16] deals with T6, cGMP-dependent protein kinase 2 (Homo sapiens) (UniProt Q13237).
T6 sequence (whole entry): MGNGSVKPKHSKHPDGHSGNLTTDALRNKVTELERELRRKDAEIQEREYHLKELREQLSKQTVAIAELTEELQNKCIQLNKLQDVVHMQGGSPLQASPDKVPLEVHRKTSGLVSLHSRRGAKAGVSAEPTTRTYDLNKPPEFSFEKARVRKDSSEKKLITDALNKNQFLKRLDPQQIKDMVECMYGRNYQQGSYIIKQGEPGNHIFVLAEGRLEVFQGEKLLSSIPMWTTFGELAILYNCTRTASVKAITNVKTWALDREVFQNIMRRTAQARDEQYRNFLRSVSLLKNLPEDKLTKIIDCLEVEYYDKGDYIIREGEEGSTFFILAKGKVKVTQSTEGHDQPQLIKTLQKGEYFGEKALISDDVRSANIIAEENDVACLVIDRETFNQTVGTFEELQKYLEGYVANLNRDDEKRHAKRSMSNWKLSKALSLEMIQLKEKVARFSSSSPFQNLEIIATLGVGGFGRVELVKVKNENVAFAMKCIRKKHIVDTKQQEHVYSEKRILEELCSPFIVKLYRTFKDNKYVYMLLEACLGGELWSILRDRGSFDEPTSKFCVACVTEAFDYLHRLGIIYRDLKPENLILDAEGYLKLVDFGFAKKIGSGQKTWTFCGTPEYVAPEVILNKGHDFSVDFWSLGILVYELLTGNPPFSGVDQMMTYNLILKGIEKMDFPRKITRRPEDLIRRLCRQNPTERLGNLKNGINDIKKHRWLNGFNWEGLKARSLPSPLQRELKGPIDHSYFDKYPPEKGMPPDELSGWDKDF
The following applies: at 0.1 µM.

Test [17] deals with T6, cGMP-dependent protein kinase 2 (Homo sapiens). The following applies: at 1 µM.
For test [18], the target named is T7, cAMP-dependent protein kinase catalytic subunit PRKX (Homo sapiens) (UniProt P51817).
T7 sequence (whole entry): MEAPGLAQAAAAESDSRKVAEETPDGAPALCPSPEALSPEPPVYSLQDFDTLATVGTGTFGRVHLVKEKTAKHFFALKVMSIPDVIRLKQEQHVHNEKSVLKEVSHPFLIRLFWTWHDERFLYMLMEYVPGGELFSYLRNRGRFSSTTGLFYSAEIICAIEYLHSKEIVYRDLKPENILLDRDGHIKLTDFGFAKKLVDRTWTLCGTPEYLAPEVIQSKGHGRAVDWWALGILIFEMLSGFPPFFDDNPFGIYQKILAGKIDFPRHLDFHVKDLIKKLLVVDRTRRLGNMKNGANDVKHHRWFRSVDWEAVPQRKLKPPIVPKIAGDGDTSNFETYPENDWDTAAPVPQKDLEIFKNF
The following applies: at 0.1 µM.

In test [19] the target is T7, cAMP-dependent protein kinase catalytic subunit PRKX (Homo sapiens). To be noted: at 1 µM.
Test [20] addresses Rho-associated protein kinase 1 (Homo sapiens) (UniProt Q13464). To be noted: at 0.1 µM.

Sequence of Protein kinase C theta type (Homo sapiens) (Q04759 whole entry, looked up): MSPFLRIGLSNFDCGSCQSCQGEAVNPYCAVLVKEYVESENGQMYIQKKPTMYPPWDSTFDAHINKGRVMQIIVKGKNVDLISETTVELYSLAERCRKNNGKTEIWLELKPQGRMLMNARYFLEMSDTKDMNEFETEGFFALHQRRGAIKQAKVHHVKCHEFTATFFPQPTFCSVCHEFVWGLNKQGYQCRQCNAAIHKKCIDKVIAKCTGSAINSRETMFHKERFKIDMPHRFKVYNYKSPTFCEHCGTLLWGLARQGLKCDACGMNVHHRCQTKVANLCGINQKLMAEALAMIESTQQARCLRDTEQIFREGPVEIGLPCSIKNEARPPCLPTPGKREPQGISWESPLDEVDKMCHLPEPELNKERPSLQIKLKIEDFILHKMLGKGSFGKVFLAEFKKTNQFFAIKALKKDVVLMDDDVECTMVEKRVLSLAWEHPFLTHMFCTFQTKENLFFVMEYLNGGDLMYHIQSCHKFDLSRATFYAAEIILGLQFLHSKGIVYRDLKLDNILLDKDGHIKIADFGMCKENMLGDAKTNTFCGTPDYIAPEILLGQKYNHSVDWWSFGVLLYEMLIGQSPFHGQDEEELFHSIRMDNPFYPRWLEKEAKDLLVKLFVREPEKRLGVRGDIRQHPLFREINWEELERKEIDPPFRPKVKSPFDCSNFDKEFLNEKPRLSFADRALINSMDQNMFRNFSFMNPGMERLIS
Sequence of Protein kinase C beta type (Homo sapiens) (P05771 2-671 limits assumed): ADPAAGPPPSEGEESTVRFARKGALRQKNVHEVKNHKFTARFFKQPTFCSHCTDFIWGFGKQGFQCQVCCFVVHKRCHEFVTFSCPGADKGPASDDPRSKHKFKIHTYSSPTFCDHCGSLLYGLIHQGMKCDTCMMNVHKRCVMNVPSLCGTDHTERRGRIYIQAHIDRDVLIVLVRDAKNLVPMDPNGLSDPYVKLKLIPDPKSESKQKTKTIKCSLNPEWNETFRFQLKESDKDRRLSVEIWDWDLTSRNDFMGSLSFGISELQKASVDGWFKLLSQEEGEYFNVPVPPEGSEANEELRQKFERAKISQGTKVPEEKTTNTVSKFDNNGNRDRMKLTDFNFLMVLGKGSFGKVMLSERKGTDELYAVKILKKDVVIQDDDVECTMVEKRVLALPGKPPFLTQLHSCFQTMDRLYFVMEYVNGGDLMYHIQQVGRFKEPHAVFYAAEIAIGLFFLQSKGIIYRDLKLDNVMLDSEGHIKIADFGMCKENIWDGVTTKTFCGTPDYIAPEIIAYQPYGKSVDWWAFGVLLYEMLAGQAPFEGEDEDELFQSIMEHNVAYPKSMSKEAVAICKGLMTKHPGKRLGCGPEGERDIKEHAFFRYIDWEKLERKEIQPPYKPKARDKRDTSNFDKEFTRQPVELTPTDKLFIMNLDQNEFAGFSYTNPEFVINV
Sequence of Rho-associated protein kinase 1 (Homo sapiens) (Q13464 2-1354 limits assumed): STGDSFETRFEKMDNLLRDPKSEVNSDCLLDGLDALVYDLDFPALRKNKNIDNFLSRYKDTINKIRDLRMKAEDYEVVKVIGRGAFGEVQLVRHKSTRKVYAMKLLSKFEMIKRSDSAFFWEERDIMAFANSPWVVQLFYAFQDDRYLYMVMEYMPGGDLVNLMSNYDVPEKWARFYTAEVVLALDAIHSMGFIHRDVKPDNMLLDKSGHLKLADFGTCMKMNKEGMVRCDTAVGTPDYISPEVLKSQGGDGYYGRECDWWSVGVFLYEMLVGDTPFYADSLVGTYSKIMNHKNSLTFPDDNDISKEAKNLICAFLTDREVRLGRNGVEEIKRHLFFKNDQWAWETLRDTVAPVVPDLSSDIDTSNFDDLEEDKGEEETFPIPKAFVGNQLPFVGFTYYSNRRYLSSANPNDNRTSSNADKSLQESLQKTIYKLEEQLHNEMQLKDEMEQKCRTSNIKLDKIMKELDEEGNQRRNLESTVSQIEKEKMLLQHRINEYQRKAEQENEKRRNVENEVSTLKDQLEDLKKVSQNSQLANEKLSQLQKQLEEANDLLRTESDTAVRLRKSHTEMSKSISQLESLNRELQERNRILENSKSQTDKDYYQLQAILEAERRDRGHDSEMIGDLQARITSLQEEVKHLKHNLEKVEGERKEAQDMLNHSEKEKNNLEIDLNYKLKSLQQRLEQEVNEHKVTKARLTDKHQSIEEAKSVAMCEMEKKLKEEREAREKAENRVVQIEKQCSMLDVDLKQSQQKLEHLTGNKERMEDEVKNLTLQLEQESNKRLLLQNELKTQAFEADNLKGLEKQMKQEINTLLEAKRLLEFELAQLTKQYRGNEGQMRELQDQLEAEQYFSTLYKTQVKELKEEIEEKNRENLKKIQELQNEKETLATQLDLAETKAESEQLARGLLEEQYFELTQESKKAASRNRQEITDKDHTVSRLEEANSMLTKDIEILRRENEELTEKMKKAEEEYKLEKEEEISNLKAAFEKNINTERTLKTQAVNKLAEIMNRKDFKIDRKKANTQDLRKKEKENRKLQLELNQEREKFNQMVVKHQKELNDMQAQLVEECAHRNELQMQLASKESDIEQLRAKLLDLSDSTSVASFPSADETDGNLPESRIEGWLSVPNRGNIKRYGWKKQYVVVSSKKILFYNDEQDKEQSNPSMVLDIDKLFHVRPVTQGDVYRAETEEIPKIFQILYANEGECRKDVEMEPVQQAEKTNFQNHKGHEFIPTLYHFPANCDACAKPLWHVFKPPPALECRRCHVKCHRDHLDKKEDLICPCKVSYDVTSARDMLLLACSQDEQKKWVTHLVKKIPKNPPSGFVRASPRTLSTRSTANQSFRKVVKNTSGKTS

One may read the inhibition as the relative decrease from the control value, in per cent. As for `O=C(Nc1n[nH]c2nnc(-c3cccnc3)cc12)C1CC1`, the inhibition is 2.11% in [1]; -0.5% in [2]; -0.56% in test [3]; -0.08% in test [4]; 0.79% in [5]; 0.49% in test [6]. Moreover, the inhibition was 3.21% in test [7]; -0.5% in test [8]; 0.81% in [9]; -1.06% in [10]; 0.68% in test [11]; -0.7% in test [12]. For the same compound, the inhibition in test [13] is 0.02%; in [14] it was -0.91%; in [15], 0.14%; in [16], 1.31%; in [17], 7.32%; in test [18] it was -0.34%. The inhibition in test [19] is -0.33%; in [20], -0.21%.
As for `CNC(=O)c1sc(-n2cnc3cc(OC)c(OC)cc32)cc1OCc1ccccc1C(F)(F)F`, the inhibition in test [1] is -2.1%; in [2], 1.37%; in test [3], 0.74%; in [4], 2.36%; in [5], 0.67%; in [6] it was 1.04%. Also, the inhibition was 1.38% in test [7]; 3.83% in test [8]; 4.48% in [9]; 4% in test [10]; 4.27% in [11]; 4.09% in [12]. Besides, the inhibition in [13] worked out at 4.54%; in test [14], 2.58%; in test [15], 2.12%; in test [16], 1.27%; in test [17], 1.38%; in test [18], 2.66%. Moreover, the inhibition in test [19] worked out at 1.17%; in test [20] it was 0.61%.
